Screening data deposited in PubChem by several laboratories.
The list is not random: actives were taken first. Their share in the collection is about 2.3%.
MCL1-BIM inh – inhibitors of MCL1 binding to BIM-BH3, primary screen, biochemical, fluorescence polarization; Induced myeloid leukemia cell differentiation protein Mcl-1 (Homo sapiens), Q07820; GST-MCL1 / FITC-Bim-BH3 fluorescence polarization; inhibition, % at 10.9 µM; hit rate 0.68% among 320,000; AID 2057, 2009;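 active = inhibition above the mean inhibition of all tested compounds plus 3 SD, set per campaign, cut at about 40% in these data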;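 also: 0% = DMSO wells and 100% = unlabeled Bim-BH3 peptide control; higher means more loss of mP so more displacement of Bim peptide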
Target sequence (Q07820 whole entry, looked up): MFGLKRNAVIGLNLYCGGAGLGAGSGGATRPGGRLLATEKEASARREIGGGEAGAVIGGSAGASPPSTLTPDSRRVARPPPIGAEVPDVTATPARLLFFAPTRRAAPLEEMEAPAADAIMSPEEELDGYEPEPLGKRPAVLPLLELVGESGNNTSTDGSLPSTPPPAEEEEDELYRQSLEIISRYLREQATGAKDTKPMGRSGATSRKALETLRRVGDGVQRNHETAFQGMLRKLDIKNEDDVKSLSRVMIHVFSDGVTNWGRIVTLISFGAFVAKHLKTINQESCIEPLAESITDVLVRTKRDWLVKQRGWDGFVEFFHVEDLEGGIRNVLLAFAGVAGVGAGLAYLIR
BCLXL inh – inhibitors of human Bcl-xL, primary screen, biochemical, fluorescence polarization, HTS; inhibition, % at 10.9 µM; Bcl-2-like protein 1 (Homo sapiens), Q07817; hit rate 0.7% among 320,000; GST-Bcl-xL / FITC-Bim BH3 peptide fluorescence polarization;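 active = inhibition above the mean of all tested compounds plus 3 SD, cutoff set per campaign, cut at about 30% in these data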;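 also: 0% = DMSO wells and 100% = unlabeled Bim-BH3 peptide competitor; inhibitors lower millipolarization by displacing the labeled peptide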
Target sequence (Q07817 whole entry, looked up): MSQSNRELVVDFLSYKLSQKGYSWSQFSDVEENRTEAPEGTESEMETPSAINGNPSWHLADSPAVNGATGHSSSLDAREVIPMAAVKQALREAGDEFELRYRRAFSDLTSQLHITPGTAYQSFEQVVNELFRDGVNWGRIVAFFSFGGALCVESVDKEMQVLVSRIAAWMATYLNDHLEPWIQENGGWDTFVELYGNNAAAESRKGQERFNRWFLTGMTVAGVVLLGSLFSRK
Mcl1 Bid PPI – Mcl-1/Bid binding inhibitors, primary screen, biochemical, TR-FRET, 1536-well | Induced myeloid leukemia cell differentiation protein Mcl-1 (Homo sapiens), Q07820 | TR-FRET Mcl-1/Bid-Dy647 peptide binding | AID 1021, 2008 | inhibition, % at 21.7 µM | hit rate 0.97% among 220,000;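 active = compounds that cut the binding signal by more than half at the single screening dose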;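 also: His-tagged Mcl-1 with europium anti-His antibody binding Bid BH3 peptide; 0% = Mcl-1 plus peptide wells and 100% = peptide-only wells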
Bim-Mcl-1 – inhibitors of Bim peptide binding to Mcl-1, primary screen, biochemical, bead-based flow cytometry, multiplex. Induced myeloid leukemia cell differentiation protein Mcl-1 (Homo sapiens), Q07820. Bim peptide-Mcl-1 binding. hit rate 0.1% among 190,000. AID 1009, 2008. inhibition, % at 10 µM; in the data active = inhibition above about 40%;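 also: 0% = no compound tracer wells and 100% = peptide blocker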
GLD-1 RNA inh – GLD-1/TGE RNA complex disruptors, primary screen, biochemical, fluorescence polarization | Female germline-specific tumor suppressor gld-1 (Caenorhabditis elegans), Q17339 | purified GLD-1 + fluorescein TGE RNA | inhibition, % at 5.96 µM | hit rate 0.44% among 320,000 | AID 2280, 2010;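 active = percent inhibition above a per-plate cutoff, the plate mean of test compounds plus 3 SD, cut at about 30% in these data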;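 also: 0% = DMSO wells with GLD-1 and probe and 100% = wells lacking GLD-1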
Mcl1-Noxa inh – Mcl-1/Noxa binding inhibitors, primary screen, biochemical, TR-FRET, 1536-well; Induced myeloid leukemia cell differentiation protein Mcl-1 (Homo sapiens), Q07820; TR-FRET Mcl-1/Noxa peptide binding, 2 h; inhibition, % at 21.7 µM; hit rate 1.5% among 220,000;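 active = compounds that cut the protein-peptide binding signal by more than 50% relative to plate controls in a single-dose test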;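 also: His-tagged Mcl-1 with rhodamine Noxa BH3 peptide and terbium anti-His antibody; 0% = Mcl-1 plus Noxa peptide wells and 100% = peptide-only wells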
Active calls of the source: *; . = no result given; ! = repeats disagree.

SMILES	MCL1-BIM inh	BCLXL inh	Mcl1 Bid PPI	Bim-Mcl-1	GLD-1 RNA inh	Mcl1-Noxa inh
Cc1ccc(NC(=O)CN2C(=O)N/C(=C/c3cc(C)n(-c4ccc(C(=O)O)cc4)c3C)C2=O)cc1	.	.	-123	1	.	76*
COc1ccc(OC)c(/C=N/c2oc(-c3ccco3)c(-c3ccco3)c2C#N)c1	2	8	-48	1	12	77*
CN1CCOc2cc(S(=O)(=O)NCc3ccc(S(N)(=O)=O)cc3)ccc21	2	1	.	.	3	.
CN(C)CCOc1ccc(C(C)(C)c2ccccc2)cc1	-1	2	65*	-1	4	26
CC(=O)Nc1ccc2nc(NC(=O)COc3ccc([N+](=O)[O-])cc3)sc2c1	2	8	35	-1	-2	56*
Cc1ccc(-n2c(SCC(=O)NCc3ccco3)nnc2-c2cccnc2)cc1	-8	-1	-24	-6	-3	-8
CC(C)(C)C1CCC(C(=O)OCC(=O)Nc2ccc3[nH]c(=O)[nH]c3c2)CC1 (stereo unspecified)	-10	-2	8	-1	-9	59*
Cc1c(-n2cc(C(=O)c3cc(F)ccc3O)cc(C#N)c2=O)c(=O)n(-c2ccccc2)n1C	14	16	-27	0	7	17
CC1=C(C#N)C(=O)NC(=O)/C1=C\c1ccc(-c2ccc(C)cc2[N+](=O)[O-])o1	.	.	75*	0	.	95*
CCn1cc(/C=C/C(=O)Nc2ccn(Cc3c(F)c(F)cc(F)c3F)n2)cn1	11	7	7	-8	1	54*
N#C/C(=C(/O)CSc1nnc(Cc2cccs2)n1C1CCCCC1)c1nc2ccccc2[nH]1	-2	-2	-65	7	-10	52*
CC(C)(C)c1csc(NC(=O)Cc2ccc(S(=O)(=O)N3CCOCC3)s2)n1	35	33*	.	.	22	.
COc1ccc2[nH]c3c(NCCN4CCCCC4)ncnc3c2c1	4	-4	-10	-1	2	33
Cc1ccccc1/C=N/Nc1ccnc2cc(Cl)ccc12	1	-5	52*	4	-2	98*
C/C=C/c1ccc(OCCCCn2cncn2)c(OC)c1	-3	0	57*	-2	3	23
O=C(Nc1ccc2nc(-c3cccs3)c(-c3cccs3)nc2c1)N1CCOCC1	9	10	-2	3	4	12
CCN(CC)C1CC(=O)N(c2cccc(Cl)c2)C1=O (stereo unspecified)	10	11	.	.	6	.
COC(=O)c1c(-c2cccnc2)csc1NC(=O)c1cc(C)on1	-16	-10	-8	-3	-33	58*
Cc1cc(=O)oc2cc(OCc3ccc(C(=O)OCC(=O)Nc4ccc(N(C)C)cc4)cc3)ccc12	.	.	92*	0	.	96*
CCN(CC)S(=O)(=O)c1ccc(C(=O)Oc2coc(CSc3nc(C)cc(C)n3)cc2=O)cc1	6	2	-3	1	-6	70*
O=C(Nc1ccccn1)c1cc2cc([N+](=O)[O-])ccc2s1	2	-13	8	0	0	36
Cc1nn(-c2c(Cl)cc(Cl)cc2Cl)c(=O)c2ccccc12	-4	1	-18	-3	-9	22
CC(=O)Nc1sc(N/N=C/c2ccccc2)nc1-c1ccc(C)cc1	1	3	-52	.	0	7
O=C1NN(c2ccc(F)c(Cl)c2)C(=O)/C1=C\c1cccc(OC(=O)c2cccs2)c1	13	15	45	-1	1	94*
COc1cc(C(Nc2ccccn2)c2ccc3ccc(C)nc3c2O)cc(OC)c1O (stereo unspecified)	38	18	11	-2	11	93*
SMILES	MCL1-BIM inh	BCLXL inh	Mcl1 Bid PPI	Bim-Mcl-1	GLD-1 RNA inh	Mcl1-Noxa inh
O=C(c1cccc(S(=O)(=O)N2CCc3ccccc3C2)c1)N1CCN(c2ccc(O)cc2)CC1	10	18	-46	-4	2	57*
COc1cc(/C=N/NC(=O)c2cccc(C)c2)ccc1OCC(=O)Nc1ccccc1	2	1	.	.	3	.
COc1cc(CN2CCCC(C(=O)N3CCc4ccccc4C3)C2)cc(OC)c1OC (stereo unspecified)	5	-1	.	.	-4	.
COCCCOc1ccnc(CS(=O)c2nc3ccccc3[nH]2)c1C (stereo unspecified)	23	13	.	.	8	.
OC(C#Cc1ccccn1)c1cccs1 (stereo unspecified)	44*	42*	-13	-4	21	8
O=C(OCC(=O)N1CCC(c2ccccc2)=N1)c1ccc(Cl)s1	.	.	.	.	4	.
Cc1sc2ncnc(NCCN3CCOCC3)c2c1C	-1	7	55*	-5	5	17
O=c1cc2oc3cc(O)c(O)cc3c(-c3ccccc3O)c-2cc1O	.	.	10	.	.	50
O=C(N/N=C/c1ccncc1)c1cccs1	7	1	.	.	-3	.
COc1cc(C)c(Cl)cc1S(=O)(=O)N(C)C	8	6	5	4	4	0
Cc1c(NC2=C(Cl)C(=O)N(c3ccccc3)C2=O)c(=O)n(-c2ccccc2)n1C	2	10	-50	-5	8	31
O=C(NC1CCCCC1)c1cccc(OCc2ccccc2)c1	2	3	.	.	10	.
Clc1ccc(C2=NNC(=NCc3ccc4c(c3)OCO4)SC2)cc1	0	1	10	-4	-1	62*
COC(C(=O)Nc1ccccc1C(=O)N1CCOCC1)c1ccccc1 (stereo unspecified)	0	4	.	.	-3	.
O=C(COC(=O)c1cccc(Br)c1)NCCNC(=O)COC(=O)c1cccc(Br)c1	-13	-6	.	.	-10	.
COc1cc(C(=O)NCc2ccc(C(=O)NCC(OC)OC)cc2)cc(OC)c1OC	-6	-2	64*	0	7	2
O=Cc1cn(CC(=O)N2CCCCC2)c2ccccc12	-3	1	-19	-1	6	-2
Cc1ccsc1C(=O)OCC(=O)N1CCOCC1	3	1	67*	-5	8	2
CCOc1ccc(C(=O)Nc2ccc(NC(=O)c3ccco3)c(Cl)c2)cc1Cl	5	0	-32	-17	3	-32
CC(C)C[C@H]1CN=C(Nc2ccccc2)N1CC1CCC1	2	2	.	.	8	.
Cc1ccc2c(c1)N(C(=O)CCC(=O)Nc1ccccc1Cl)CC(C)O2 (stereo unspecified)	10	1	.	.	1	.
CCCCN(Cc1cc2cc(OC)ccc2[nH]c1=O)C(=O)c1ccccn1	7	6	65*	-3	2	5
COc1ccc(CCC(=O)NCCOc2ccccc2Cl)cc1	4	-1	.	.	-2	.
CCN(CC(=O)Nc1cccc(OC)c1)C(=O)c1cnc(Cl)c(Cl)c1	-2	2	.	.	2	.
CCCC(C(=O)O)N1C(=O)/C(=C/c2cccn2C)SC1=S (stereo unspecified)	-114	-69	1	-2	-111	52*
